Holding throughout (assay): protein-binding microarray (PBM); PBM: ~300 nM protein, 6 mM HEPES pH 7.8, 80 mM KCl, 0.5 mM EDTA, 0.5 mM EGTA, 6% glycerol, 35 ng/ul poly-dIdC, 1% milk, 1 h, room temperature; Ap Aiptasia and Nv Nematostella (sea anemones) / Co Capsaspora / Aq Amphimedon (sponge) / Dm Drosophila / Hu human; RHD is the Rel homology domain; high values mean tight binding
Holding throughout (conditions): dsDNA, one strand shown

For one assay, the target named is T1, GST-Ap-NF-kB RHD (Exaiptasia pallida (Aiptasia), UniProt A0A913YAJ5 2-422).
T1 sequence: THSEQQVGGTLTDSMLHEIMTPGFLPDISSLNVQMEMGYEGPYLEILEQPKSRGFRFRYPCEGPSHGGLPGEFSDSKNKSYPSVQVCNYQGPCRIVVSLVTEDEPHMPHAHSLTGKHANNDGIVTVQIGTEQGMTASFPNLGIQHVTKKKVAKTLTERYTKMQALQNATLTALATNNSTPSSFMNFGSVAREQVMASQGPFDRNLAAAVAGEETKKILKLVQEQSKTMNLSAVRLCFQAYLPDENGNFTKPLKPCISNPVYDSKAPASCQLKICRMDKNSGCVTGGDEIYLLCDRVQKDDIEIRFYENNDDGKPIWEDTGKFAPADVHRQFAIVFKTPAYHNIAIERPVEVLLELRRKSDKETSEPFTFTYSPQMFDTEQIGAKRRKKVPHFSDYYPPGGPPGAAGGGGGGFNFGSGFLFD

The target in assay [1] is T2, GST-Nv-NF-kB (Cys allele) (Nematostella vectensis, UniProt E5G601 2-411).
T2 sequence: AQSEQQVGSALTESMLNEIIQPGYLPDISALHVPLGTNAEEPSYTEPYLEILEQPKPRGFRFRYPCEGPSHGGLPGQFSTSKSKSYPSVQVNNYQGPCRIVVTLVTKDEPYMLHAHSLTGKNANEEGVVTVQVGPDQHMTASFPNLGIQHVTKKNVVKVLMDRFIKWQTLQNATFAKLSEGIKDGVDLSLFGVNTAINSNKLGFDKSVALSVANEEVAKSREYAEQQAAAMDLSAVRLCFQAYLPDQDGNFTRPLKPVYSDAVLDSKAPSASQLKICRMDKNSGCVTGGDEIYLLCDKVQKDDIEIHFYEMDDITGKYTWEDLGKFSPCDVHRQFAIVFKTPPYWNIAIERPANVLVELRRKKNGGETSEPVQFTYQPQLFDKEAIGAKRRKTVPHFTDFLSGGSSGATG

Assay [2] has as its target T3, GST-Nv-NF-kB (Ser allele) (Nematostella vectensis, UniProt A7UNT2 2-411).
T3 sequence: T2 sequence with Q21R, C66S, S207N, E215Q, V217A, E225K, A268E, D399E

Another assay concerns the target T4, GST-Co-NF-kB (Capsaspora owczarzaki, UniProt F1ARL5 200-546).
T4 sequence: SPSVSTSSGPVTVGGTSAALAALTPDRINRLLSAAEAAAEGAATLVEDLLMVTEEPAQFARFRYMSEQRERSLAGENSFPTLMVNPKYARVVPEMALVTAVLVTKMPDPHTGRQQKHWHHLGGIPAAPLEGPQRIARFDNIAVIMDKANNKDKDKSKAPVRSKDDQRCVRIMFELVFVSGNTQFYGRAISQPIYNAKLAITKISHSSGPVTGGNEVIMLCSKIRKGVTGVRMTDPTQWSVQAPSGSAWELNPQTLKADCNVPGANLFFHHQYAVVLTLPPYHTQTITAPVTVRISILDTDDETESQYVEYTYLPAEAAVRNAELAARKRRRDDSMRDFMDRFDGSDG

The next assay has as its target T5, GST-Dm-Relish (Drosophila melanogaster, UniProt Q94527 99-473).
T5 sequence: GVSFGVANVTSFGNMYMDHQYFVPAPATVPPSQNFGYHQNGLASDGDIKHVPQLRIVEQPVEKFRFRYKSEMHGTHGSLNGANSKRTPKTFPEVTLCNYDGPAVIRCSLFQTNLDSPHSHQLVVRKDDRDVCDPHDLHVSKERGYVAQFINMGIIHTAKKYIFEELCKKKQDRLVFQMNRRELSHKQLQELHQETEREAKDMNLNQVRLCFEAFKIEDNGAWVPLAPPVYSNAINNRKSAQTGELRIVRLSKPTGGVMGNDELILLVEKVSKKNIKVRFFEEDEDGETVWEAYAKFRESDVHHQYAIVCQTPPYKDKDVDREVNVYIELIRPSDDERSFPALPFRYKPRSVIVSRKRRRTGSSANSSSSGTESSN

The target in the next assay is T6, GST-Aq-NF-kB (Amphimedon queenslandica, UniProt A9Y5G7 2-389).
T6 sequence: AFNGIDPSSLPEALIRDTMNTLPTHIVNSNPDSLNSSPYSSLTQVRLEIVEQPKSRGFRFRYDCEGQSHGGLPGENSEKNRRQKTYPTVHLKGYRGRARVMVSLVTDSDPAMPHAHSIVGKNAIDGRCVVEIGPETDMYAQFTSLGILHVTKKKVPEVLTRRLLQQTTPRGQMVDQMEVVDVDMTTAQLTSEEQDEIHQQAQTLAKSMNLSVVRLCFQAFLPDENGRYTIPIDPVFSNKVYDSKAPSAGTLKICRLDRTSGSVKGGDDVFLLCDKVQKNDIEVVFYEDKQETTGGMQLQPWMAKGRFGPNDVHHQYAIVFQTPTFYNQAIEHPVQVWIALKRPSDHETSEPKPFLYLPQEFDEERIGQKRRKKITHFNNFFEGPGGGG

In the next assay the target is GST-Hu-p50 (Homo sapiens, UniProt P19838 7-356).

Changes are numbered by the printed parent chain.

Sequence of GST-Hu-p50 (P19838 7-356): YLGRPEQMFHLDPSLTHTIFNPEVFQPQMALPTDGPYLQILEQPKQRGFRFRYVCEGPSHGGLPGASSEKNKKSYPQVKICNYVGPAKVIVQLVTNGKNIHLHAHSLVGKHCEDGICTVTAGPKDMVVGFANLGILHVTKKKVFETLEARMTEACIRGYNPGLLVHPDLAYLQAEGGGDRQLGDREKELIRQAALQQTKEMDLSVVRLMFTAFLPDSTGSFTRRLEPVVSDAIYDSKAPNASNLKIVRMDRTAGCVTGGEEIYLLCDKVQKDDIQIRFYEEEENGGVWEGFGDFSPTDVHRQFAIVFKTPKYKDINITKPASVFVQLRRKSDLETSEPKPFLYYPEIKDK

For the sequence “CCGATTAACATCAAGAACCCCCTTGATGTTAATCGGGTCTTGATTCGCTTGACGCTGCTG”, the binding signal with GST-Ap-NF-kB RHD amounted to 7.4 z-score; in assay [1] it was 6.12 z-score; in assay [2], 7.11 z-score; with GST-Co-NF-kB, 1.5 z-score; with GST-Dm-Relish it was 8.56 z-score; with GST-Aq-NF-kB it was 6.48 z-score. Besides, the binding signal with GST-Hu-p50 was 6.86 z-score.
On to “CCGATTAACATCAGAGTTTCCCCTGATGTTAATCGGGTCTTGATTCGCTTGACGCTGCTG”, for which the binding signal with GST-Ap-NF-kB RHD is 7.08 z-score; in assay [1], 8.35 z-score; in assay [2] it was 9.96 z-score; with GST-Co-NF-kB, 7.72 z-score; in the assay with GST-Dm-Relish it was 4.61 z-score; with GST-Aq-NF-kB, 6.33 z-score. The binding signal in the assay with GST-Hu-p50 was found to be 6.14 z-score.
As for “CCGATTAACATCAAACATTCCCATGATGTTAATCGGGTCTTGATTCGCTTGACGCTGCTG”, the binding signal was 1.96 z-score with GST-Ap-NF-kB RHD; 3.21 z-score in assay [1]; 2.5 z-score in assay [2]; 2.38 z-score in the assay with GST-Co-NF-kB; 1.59 z-score with GST-Dm-Relish; 3.52 z-score with GST-Aq-NF-kB. Besides, the binding signal in the assay with GST-Hu-p50 came out at 2.11 z-score.
Regarding “CCGATTAACATCAATTTTCCCACTGATGTTAATCGGGTCTTGATTCGCTTGACGCTGCTG”, the binding signal with GST-Ap-NF-kB RHD is 2.82 z-score; in assay [1], 3.99 z-score; in assay [2] it was 4.57 z-score; with GST-Co-NF-kB, 4.54 z-score; with GST-Dm-Relish, 1.33 z-score; in the assay with GST-Aq-NF-kB, 3.35 z-score. The sequence also registered a binding signal in the assay with GST-Hu-p50 of 3.37 z-score.
On to “CCGATTAACATCAGAAATACCCCTGATGTTAATCGGGTCTTGATTCGCTTGACGCTGCTG”, for which the binding signal turned out to be 6.58 z-score with GST-Ap-NF-kB RHD; 6.99 z-score in assay [1]; 6.08 z-score in assay [2]; 4.66 z-score in the assay with GST-Co-NF-kB; 4.99 z-score with GST-Dm-Relish; 6.25 z-score with GST-Aq-NF-kB. The same sequence came in with a binding signal with GST-Hu-p50 of 5.86 z-score.
Regarding “CCGATTAACATCAGACATCCCCCTGATGTTAATCGGGTCTTGATTCGCTTGACGCTGCTG”, the binding signal is 5.54 z-score in the assay with GST-Ap-NF-kB RHD; 5.65 z-score in assay [1]; 5.36 z-score in assay [2]; 3.71 z-score in the assay with GST-Co-NF-kB; 5.06 z-score with GST-Dm-Relish; 5.17 z-score with GST-Aq-NF-kB. In addition, the binding signal with GST-Hu-p50 was found to be 4.88 z-score.
“CCGATTAACATCAAATCCCCCCATGATGTTAATCGGGTCTTGATTCGCTTGACGCTGCTG”: the binding signal stood at 7.89 z-score in the assay with GST-Ap-NF-kB RHD; 6.31 z-score in assay [1]; 6.65 z-score in assay [2]; 7.39 z-score in the assay with GST-Co-NF-kB; 7.66 z-score with GST-Dm-Relish; 6.36 z-score with GST-Aq-NF-kB. Further, the binding signal with GST-Hu-p50 is 6.55 z-score.
On to “CCGATTAACATCAATATTTTCCCTGATGTTAATCGGGTCTTGATTCGCTTGACGCTGCTG”, for which the binding signal with GST-Ap-NF-kB RHD is 4.35 z-score; in assay [1] it was 6.75 z-score; in assay [2], 8.82 z-score; with GST-Co-NF-kB it was 6.01 z-score; with GST-Dm-Relish, 2.69 z-score; in the assay with GST-Aq-NF-kB, 4.5 z-score. Also, the binding signal in the assay with GST-Hu-p50 worked out at 5.3 z-score.
For the sequence “CCGATTAACATCAGGGAAACACCTGATGTTAATCGGGTCTTGATTCGCTTGACGCTGCTG”, the binding signal stood at 5.49 z-score in the assay with GST-Ap-NF-kB RHD; 6.62 z-score in assay [1]; 6.01 z-score in assay [2]; 2.74 z-score with GST-Co-NF-kB; 6.92 z-score in the assay with GST-Dm-Relish; 7.75 z-score in the assay with GST-Aq-NF-kB. Also, the binding signal with GST-Hu-p50 stood at 5.15 z-score.
Turning to “CCGATTAACATCACCAACCCCCCTGATGTTAATCGGGTCTTGATTCGCTTGACGCTGCTG”, the binding signal with GST-Ap-NF-kB RHD is 5.65 z-score; in assay [1] it was 3.47 z-score; in assay [2] it was 4.4 z-score; in the assay with GST-Co-NF-kB it was 3.02 z-score; in the assay with GST-Dm-Relish, 5.37 z-score; in the assay with GST-Aq-NF-kB, 3.88 z-score. In the assay with GST-Hu-p50, the binding signal stood at 4.51 z-score.
For the sequence “CCGATTAACATCAGAGAATTCCCTGATGTTAATCGGGTCTTGATTCGCTTGACGCTGCTG”, the binding signal worked out at 5.32 z-score in the assay with GST-Ap-NF-kB RHD; 7.57 z-score in assay [1]; 7.07 z-score in assay [2]; 2.8 z-score in the assay with GST-Co-NF-kB; 4.51 z-score with GST-Dm-Relish; 6.73 z-score in the assay with GST-Aq-NF-kB. For the same sequence, the binding signal with GST-Hu-p50 was 5.27 z-score.
